Screens: PubChem, National Center for Advancing Translational Sciences (NCATS)
SNCA expr inh = Primary qHTS assay for inhibitors of alpha-synuclein gene (SNCA) expression; Potency, µM (titrated, usually from 57.2 µM), without a hit: top-dose activity change, negative = inhibition, most hits filed as inhibitors; HEK-293 SNCA-luciferase knock-in, luminescence, 24 h; 0.17% of 140,000 active;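 note: potency is the fitted concentration of half-maximal effect; plate controls were DMSO cells for no effect and cell-free wells for full effect; nearly all actives have a fitted effect of over 45% in size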
HEK293 viab = GF-AFC viability counterscreen for inhibitors of alpha-synuclein gene (SNCA) expression | HEK-293-SNCA-luc viability, GF-AFC fluorescence, 24 h | Potency, µM (titrated, usually from 57.1 µM), for inactives: at the top dose activity change, negative = cytotoxicity, actives largely listed as cytotoxic | 0.12% of 150,000 active | AID 1671193, 2021;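 note: potency is the fitted concentration of half-maximal effect; 0% = DMSO-treated cells and -100% = medium-only wells without cells; nearly all actives have a fitted effect of over 30% in size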
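Cytotoxicity counterscreen: after 24 h compound treatment of genome-edited SNCA-luciferase HEK-293 cells, live-cell protease substrate GF-AFC read by fluorescence after 30 min; activity scaled between DMSO (0%) and medium-only (-100%), curves Hill-fitted.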
IP6K1 inhibitor = Primary qHTS assay for small molecule inhibitors of Inositol hexaphosphate kinase 1 (IP6K1); IP6K1 kinase, ADP-Glo luminescence, 2 h; stronger effect = lower value; activity change, % (series mostly up to about 58 µM); 0.81% of 140,000 active; AID 1645851, 2021; in the data active = activity change below about -25%; note: % is set by controls: 0 for no effect and ±100 for the full control effect
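ADP-Glo luminescence measures ADP made by human IP6K1 during a 2 h RT reaction with ATP/IP6 (mix at 1.3 mM/130 uM); top library doses 57.5 and 19.1 uM final.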
KDM5B inh = Primary screen for KDM5B Histone Demethylases FDH-coupled qHTS. Lysine-specific demethylase 5B (Homo sapiens), Q9UGL1. KDM5B demethylase, FDH-coupled NADH fluorescence (FDH is formaldehyde dehydrogenase). Potency, µM (titrated, usually from 57.7 µM), hits mostly inhibitors. 2.6% of 220,000 active; note: potency is the fitted concentration of half-maximal effect; 0% is about no effect; nearly all actives have a fitted effect of over 70% in size
Target sequence (Q9UGL1 whole entry, looked up): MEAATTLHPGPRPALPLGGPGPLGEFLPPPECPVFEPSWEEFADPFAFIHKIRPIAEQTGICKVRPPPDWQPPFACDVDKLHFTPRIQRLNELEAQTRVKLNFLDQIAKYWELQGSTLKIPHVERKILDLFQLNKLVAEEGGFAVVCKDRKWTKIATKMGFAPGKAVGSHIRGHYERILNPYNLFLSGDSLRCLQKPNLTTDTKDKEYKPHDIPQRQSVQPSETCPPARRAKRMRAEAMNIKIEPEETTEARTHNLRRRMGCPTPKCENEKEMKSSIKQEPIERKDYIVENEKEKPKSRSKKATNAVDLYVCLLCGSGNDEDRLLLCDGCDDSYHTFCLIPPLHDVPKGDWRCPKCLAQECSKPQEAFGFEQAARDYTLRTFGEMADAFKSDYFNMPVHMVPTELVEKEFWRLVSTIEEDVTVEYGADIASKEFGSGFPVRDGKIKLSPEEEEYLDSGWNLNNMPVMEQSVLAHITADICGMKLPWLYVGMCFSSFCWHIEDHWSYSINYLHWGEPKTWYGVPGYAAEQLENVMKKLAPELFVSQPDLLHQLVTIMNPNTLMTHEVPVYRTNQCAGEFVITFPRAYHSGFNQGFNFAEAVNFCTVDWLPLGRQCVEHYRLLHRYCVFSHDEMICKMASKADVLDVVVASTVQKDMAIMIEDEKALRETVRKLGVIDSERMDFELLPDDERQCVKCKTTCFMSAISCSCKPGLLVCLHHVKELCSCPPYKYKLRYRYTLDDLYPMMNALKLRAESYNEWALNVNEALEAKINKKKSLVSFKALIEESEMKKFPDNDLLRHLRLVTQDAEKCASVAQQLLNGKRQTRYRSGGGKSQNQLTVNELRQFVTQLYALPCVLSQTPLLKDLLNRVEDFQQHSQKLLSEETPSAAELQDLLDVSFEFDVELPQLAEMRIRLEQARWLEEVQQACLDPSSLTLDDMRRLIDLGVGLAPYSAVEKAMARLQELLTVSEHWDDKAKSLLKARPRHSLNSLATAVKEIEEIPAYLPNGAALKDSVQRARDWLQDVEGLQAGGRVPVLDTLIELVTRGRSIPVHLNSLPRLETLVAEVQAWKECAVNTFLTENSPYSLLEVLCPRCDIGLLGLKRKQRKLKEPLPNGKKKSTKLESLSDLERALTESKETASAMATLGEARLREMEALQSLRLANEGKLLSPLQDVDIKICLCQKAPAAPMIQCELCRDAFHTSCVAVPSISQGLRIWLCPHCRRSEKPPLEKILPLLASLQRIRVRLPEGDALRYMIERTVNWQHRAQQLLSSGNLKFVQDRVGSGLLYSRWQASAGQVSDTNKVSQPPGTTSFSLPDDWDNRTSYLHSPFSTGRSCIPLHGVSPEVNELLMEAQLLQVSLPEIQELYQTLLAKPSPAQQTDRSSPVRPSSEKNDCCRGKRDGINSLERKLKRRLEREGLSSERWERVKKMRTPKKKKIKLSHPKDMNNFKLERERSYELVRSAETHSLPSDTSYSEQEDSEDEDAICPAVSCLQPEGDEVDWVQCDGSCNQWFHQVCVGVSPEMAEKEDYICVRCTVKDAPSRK
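qHTS format, multiple compound concentrations. Buffer 50 mM HEPES pH 7.5/0.01% Tween-20; 200 nM KDM5BΔAP final; 10 min compound preincubation; substrate-mix levels 12.5 µM peptide, 25 µM α-KG, 0.25 mM NAD⁺; 30 min RT; ΔRFU.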
IP6K1 inh cnf = Confirmatory qHTS assay for small molecule inhibitors of Inositol hexaphosphate kinase 1 (IP6K1); shares compounds with IP6K1 inhibitor; recombinant IP6K1 kinase, ADP-Glo luminescence, 2 h; Potency, µM (series often up to 49 µM), for the others: at the highest dose activity change, negative = inhibition, most hits filed as inhibitors; 13% of 1,200 active; AID 1645852, 2021; note: potency is the fitted concentration of half-maximal effect; % is set by controls: 0 for no effect and ±100 for the full control effect; nearly all actives have a fitted effect of over 65% in size
An asterisk follows results filed as active; i = inactive; ? = inconclusive; . = no result given; ! = not confirmed by another sample; [ ] = dose if it differs, or a comment. Only some compounds are listed: those with a hit (about 2.9% of all), similar ones and a draw of the others. Unless noted, calls come from the whole dose curve; as a rule, active = well fitted curve in the direction sought with a large enough effect; inconclusive = small, poorly fitted or top-dose-only effect, or another doubt; inactive = no such curve, though single readings can be large; an effect the other way counts as inactive or inconclusive.

SMILES	SNCA expr inh	HEK293 viab	IP6K1 inhibitor	KDM5B inh	IP6K1 inh cnf
Cc1cc2cc(-c3c(C)noc3C)nc(-c3ccccc3)c2o1	-8%[87.6 µM]	2%[87.6 µM]	2	?	.
c1cc(Nc2cc(C3CC3)[nH]n2)nc(Nc2ccc3nc[nH]c3c2)n1	.	-36%	-27*	.	?
COc1cccc(C(=O)N2CCC(c3nc(C4CCOC4)no3)CC2)c1 (stereo not drawn)	3%	7%	-37*	?	-13%
COc1ccc(Br)cc1[C@@H]1Nc2ccc(C(=O)O)cc2[C@@H]2C=CC[C@@H]21	-22%	-5%	-40*	?	?
CCN(CC)S(=O)(=O)c1ccc(NC(=O)CN(c2ccc(F)c(Cl)c2)S(C)(=O)=O)cc1	.	.	.	i	.
COCCNC(=O)c1cnc2c(c1)N(C(=O)Cc1cn(C)c3ccccc13)CCC2	-28%[87.6 µM]	-10%[87.6 µM]	6	?	.
CC(C)Nc1ccc2nnc(-c3ccc(F)cn3)n2n1	-5%[87.6 µM]	4%[87.6 µM]	-26*	?	3%[92.2 µM]
CCc1cccc2c(C(CC(=O)NCc3ccc4c(c3)OCO4)c3ccc(OC)c(OC)c3)c[nH]c12 (stereo not drawn)	-18%	-5%	3	?	.
CN(C)c1cc(=O)c2ccnc(-c3ccc(O)c(F)c3)c2o1	56%[87.6 µM]	1%[87.6 µM]	-23	?	.
OCCn1cc(-c2cnc3nnn(Cc4ccc5ncccc5c4)c3n2)cn1	-7%	0%	-12	.	-12%
COc1cccc(NC(=O)C2CCCN(S(=O)(=O)c3ccc4[nH]c(=O)ccc4c3)C2)c1 (stereo not drawn)	2%	-10%	-33*	i	0%
COc1ccc2nc3n(c2c1)[C@@H](CNC(=O)c1ccc(F)cc1)COC3	0%[87.6 µM]	-13%[87.6 µM]	-26*	35µM*	?
CCOc1ccc(CN2CCN(Cc3ccc4c(c3)c3ccccc3n4CC)CC2)cc1	-2%	-4%	-32*	?	7%
Cc1cc(C)cc(N(CC(=O)Nc2ccccc2C(=O)NCC2CCCO2)S(C)(=O)=O)c1 (stereo not drawn)	.	.	.	i	.
Cc1ccc(-n2ncc(C(=O)Nc3ccc4c(c3)OCCO4)c2C2CCN(C(=O)OC(C)(C)C)CC2)cc1	-47%	?	-26*	i	11%
COc1cccc(-c2nc3cc(SC)ccc3cc2CN(C)Cc2ccno2)c1	8%	-4%	-33*	28µM*	-11%
COc1ccc(NC(=O)CSc2c3c(nc4ccccc24)CCC3)c(OC)c1	-20%	-22%	0	i	.
COc1ccc(NC(=O)c2ccc3c(c2)C2(CCN(C)C2)CN3Cc2ccccc2)cc1 (stereo not drawn)	-7%[87.6 µM]	4%[87.6 µM]	8	?	.
COCCOc1ncccc1-c1noc([C@@H]2CCCN2C2CCN(C)CC2)n1	-5%[87.6 µM]	-3%[87.6 µM]	-9	i	.
O=C(CS)Nc1ccccc1	32%[25.6 µM]	?	-27*	.	?
CN(C)C[C@@H]1CN(c2ccncn2)C[C@H]1NC(=O)c1ccc2c(c1)OCO2	-19%	-15%	-9	?	.
Cc1cc(NC(=O)Cn2c(=O)nc(-c3ccccc3F)c3cc(Cl)ccc32)ccc1Br	17%	4%	-25*	i	10%
Cc1ccc(-c2ccc3nnc(CNC(=O)c4ccc[nH]4)n3n2)cc1C	33%	-8%	-9	i	.
N[C@@H](Cc1cc(I)c(O)c(I)c1)C(=O)O	6%[25.6 µM]	-13%[23.9 µM]	-62*	.	-20%
CCCCNC(=O)CN1CCN(c2ncc(NC(=O)c3ccc(Cl)cc3)cc2C(=O)O)CC1	28%	12%	-59*	?	?
CC(C)(C)c1[nH]c2ccc(Br)cc2c1C=O	.	.	.	i	.
CCN(CC)C(=S)SSC(=S)N(CC)CC	?	?	-56*!	.	8.9µM*
CCn1ccc(C(=O)N2CC(N(C)Cc3cccnc3)C2)n1	15%	-9%	22	.	.
